# Measured values taken from the supplement of paper PMC10849652.
# The full data set covers some 7,900 targets. This sample favours those with a hit. About 0.6% of all pairs of compound and target were hits. Values without a mark were called inactive.
# Key:
# Assay in all cases: log2 fold change, soluble protein after heating vs DMSO (PISA); higher = thermal stabilisation; K562 cells, 10 uM, 30 min; active = over 0.2 and 3.5 SD of the protein, either way, in both replicates (recomputed)
# ZW10 = ZW10 (UniProt O43264)
# ZW10, sequence (O43264 whole entry, looked up): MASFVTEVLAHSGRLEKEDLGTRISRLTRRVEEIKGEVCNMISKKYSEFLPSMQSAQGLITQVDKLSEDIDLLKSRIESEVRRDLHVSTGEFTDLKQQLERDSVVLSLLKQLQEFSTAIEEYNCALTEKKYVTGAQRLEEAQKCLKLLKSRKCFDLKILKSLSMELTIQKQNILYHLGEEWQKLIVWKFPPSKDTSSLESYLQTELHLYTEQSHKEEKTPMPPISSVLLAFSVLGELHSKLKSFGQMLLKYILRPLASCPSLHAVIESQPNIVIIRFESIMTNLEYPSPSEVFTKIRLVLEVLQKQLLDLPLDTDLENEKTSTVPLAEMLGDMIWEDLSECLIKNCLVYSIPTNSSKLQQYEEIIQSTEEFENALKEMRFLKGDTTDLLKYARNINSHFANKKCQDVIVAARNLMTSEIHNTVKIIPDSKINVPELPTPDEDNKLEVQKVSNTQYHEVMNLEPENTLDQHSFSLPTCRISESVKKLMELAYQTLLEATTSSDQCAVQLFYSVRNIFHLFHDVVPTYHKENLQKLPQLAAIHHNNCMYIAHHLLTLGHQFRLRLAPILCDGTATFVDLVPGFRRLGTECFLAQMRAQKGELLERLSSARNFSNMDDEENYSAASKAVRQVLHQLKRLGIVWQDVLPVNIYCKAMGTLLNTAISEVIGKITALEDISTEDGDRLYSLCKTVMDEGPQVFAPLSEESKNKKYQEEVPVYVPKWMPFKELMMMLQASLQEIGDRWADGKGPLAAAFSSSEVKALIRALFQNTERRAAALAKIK
# Method in brief: (§1)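 Soluble protein was quantified by TMTpro 16plex LC-MS/MS after channel sums were equalised. It was obtained as the supernatant after 21,000xg for 90 min from pooled aliquots of K562 cells (2×10^6 cells/mL, 10 μM compound, 30 min) heated for 3 min across 48°C-58°C and extracted in PBS with 0.5% NP-40 at 4°C. Thermal stability values are relative to control samples and come from duplicates. They are given as log2 fold changes.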
# ZWILCH = ZWILCH (UniProt Q9H900)
# ZWILCH, sequence (Q9H900 whole entry, looked up): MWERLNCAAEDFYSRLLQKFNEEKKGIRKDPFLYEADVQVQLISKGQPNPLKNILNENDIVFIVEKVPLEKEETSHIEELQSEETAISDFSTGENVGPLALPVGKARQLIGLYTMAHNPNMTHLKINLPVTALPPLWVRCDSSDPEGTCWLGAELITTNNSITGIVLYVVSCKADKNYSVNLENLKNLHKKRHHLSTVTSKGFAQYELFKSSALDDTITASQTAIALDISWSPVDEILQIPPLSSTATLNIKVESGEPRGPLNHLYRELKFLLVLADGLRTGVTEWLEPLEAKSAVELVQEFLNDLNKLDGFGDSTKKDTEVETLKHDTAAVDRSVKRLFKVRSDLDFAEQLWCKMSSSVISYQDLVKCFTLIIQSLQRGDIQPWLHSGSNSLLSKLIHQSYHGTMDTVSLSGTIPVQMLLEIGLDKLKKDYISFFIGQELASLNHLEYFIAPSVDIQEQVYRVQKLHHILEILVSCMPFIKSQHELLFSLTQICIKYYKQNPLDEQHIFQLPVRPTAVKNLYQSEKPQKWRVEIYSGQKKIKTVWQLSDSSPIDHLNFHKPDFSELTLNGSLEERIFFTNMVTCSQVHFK
# Method in brief: as §1
# ZYG11B = ZYG11B (UniProt Q9C0D3)
# ZYG11B, sequence (Q9C0D3 whole entry, looked up): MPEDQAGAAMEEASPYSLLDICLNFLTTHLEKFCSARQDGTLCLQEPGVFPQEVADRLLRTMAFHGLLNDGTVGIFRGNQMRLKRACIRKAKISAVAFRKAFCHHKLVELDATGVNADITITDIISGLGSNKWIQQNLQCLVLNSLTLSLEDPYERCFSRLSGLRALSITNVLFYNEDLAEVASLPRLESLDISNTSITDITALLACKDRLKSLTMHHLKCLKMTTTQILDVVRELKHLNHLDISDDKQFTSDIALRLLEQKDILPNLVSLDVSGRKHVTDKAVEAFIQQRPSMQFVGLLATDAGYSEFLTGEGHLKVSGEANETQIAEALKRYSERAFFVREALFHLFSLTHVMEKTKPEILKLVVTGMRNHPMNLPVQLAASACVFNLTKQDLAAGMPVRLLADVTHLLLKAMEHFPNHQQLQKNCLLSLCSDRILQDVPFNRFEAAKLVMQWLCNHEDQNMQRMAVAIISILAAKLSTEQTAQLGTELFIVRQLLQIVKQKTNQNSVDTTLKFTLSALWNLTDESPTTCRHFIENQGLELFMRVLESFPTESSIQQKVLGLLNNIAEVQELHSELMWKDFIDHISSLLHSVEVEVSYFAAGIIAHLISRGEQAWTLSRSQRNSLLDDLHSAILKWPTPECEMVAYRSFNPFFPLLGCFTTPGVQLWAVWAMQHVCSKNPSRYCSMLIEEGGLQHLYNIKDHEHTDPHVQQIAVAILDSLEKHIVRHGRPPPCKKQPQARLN
# Method in brief: as §1
SMILES,log2 fold change (ZW10),log2 fold change (ZWILCH),log2 fold change (ZYG11B)
Cc1ccc(C(=O)N(CCCN)[C@@H](c2nc3cc(Cl)ccc3c(=O)n2Cc2ccccc2)C(C)C)cc1 [ispinesib],-0.179,-0.045,0.041
NC(=O)c1cnc(N[C@@H]2CCCC[C@@H]2N)nc1Nc1cccc(-n2nccn2)c1,-0.027,-0.085,0.022
Oc1cc(-c2nc(-c3ccccc3)[nH]c2-c2ccncc2)ccc1Cl,-0.034,-0.002,0.015
CNCc1ccc(-c2[nH]c3cc(F)cc4c3c2CCNC4=O)cc1 [rucaparib],0.128,-0.051,0.061
Cc1cccc(CC(=O)N2CCc3c2ccc(-c2cn(C)c4ncnc(N)c24)c3F)n1,0.034,0.027,-0.031
Cc1cc(Nc2cc(CN3CCOCC3)c3nc(C)c(Cc4ccc(Cl)cc4F)n3n2)n[nH]1 [gandotinib],-0.108,-0.12,0.093
Cc1cccc(-c2[nH]c(C(C)(C)C)nc2-c2ccc3nccnc3c2)n1,0.006,0,-0.039
NC1(c2ccc(-c3nc4ccn5c(=O)[nH]nc5c4cc3-c3ccccc3)cc2)CCC1,-0.141,-0.097,-0.087
CCn1c(C(=O)N(C2CC2)C2CC2)cc2c3c(ncn3C)c(Nc3cc(C)n(C)n3)nc21,-0.06,0.021,-0.017
c1cn2cc(-c3ccc4cn[nH]c4c3)nc(Nc3ccc(N4CCOCC4)cc3)c2n1 [entospletinib],0.063,0.022,0.068
COC(=O)N[C@@H](C)CNc1nccc(-c2cn(C(C)C)nc2-c2cc(Cl)cc(NS(C)(=O)=O)c2F)n1 [encorafenib],0.094,0.076,-0.055
CCCS(=O)(=O)Nc1ccc(F)c(C(=O)c2c[nH]c3ncc(-c4ccc(Cl)cc4)cc23)c1F [vemurafenib],0.025,0.04,0.048
CN(CCOc1ccc(C[C@@H]2SC(=O)NC2=O)cc1)c1ccccn1 (racemic) [rosiglitazone],0.066,0.018,-0.055
Cc1cc(Nc2cc(N3CCN(C)CC3)nc(Sc3ccc(NC(=O)C4CC4)cc3)n2)n[nH]1 [tozasertib],0.068,0.041,-0.031
CC1=C(C(=O)Nc2cc3cn[nH]c3cc2F)C(c2ccc(C(F)(F)F)cc2)CC(=O)N1 (stereo unspecified),-0.033,-0.051,-0.06
Cc1ccc(NC(=O)c2ccc(CN3CC[C@H](N(C)C)C3)c(C(F)(F)F)c2)cc1Nc1nccc(-c2cncnc2)n1 [bafetinib],0.003,-0.031,-0.272 (active)
C[C@@H](Oc1cc(-c2cnn(C3CCNCC3)c2)cnc1N)c1c(Cl)ccc(F)c1Cl [crizotinib],-0.137,-0.068,-0.031
Cn1cc(-c2ccc3nnc(C(F)(F)c4ccc5ncccc5c4)n3n2)cn1,-0.069,-0.069,0
O=C1NC(=O)C(c2cnc3ccccn23)=C1c1cn2c3c(cc(F)cc13)CN(C(=O)N1CCCCC1)CC2,0.054,0.051,0.019
COc1cc(Nc2ncc3c(n2)-c2ccc(Cl)cc2C(c2c(F)cccc2OC)=NC3)ccc1C(=O)O [alisertib],0.031,-0.024,-0.155
CCCc1cc(C)[nH]c(=O)c1CNC(=O)c1cc(-c2ccnc(N3CCN(C)CC3)c2)cc2c1cnn2C(C)C,0.072,0.004,0.1
CN1CCN(CCOc2cc(OC3CCOCC3)c3c(Nc4c(Cl)ccc5c4OCO5)ncnc3c2)CC1 [saracatinib],-0.031,-0.012,-0.051
